Our source for the inhibition of ligand binding values is PubChem BioAssay AID1211 (NMMLSC, 2008).

The structures appear in SMILES notation. Active and inactive are the calls of the source. The rule behind the calls is not given here.

The experiment addresses Estrogen receptor (Homo sapiens) (UniProt P03372). As to the kind of experiment: displacement of fluorescent estrogen from ERalpha – cell-based, Cos7 ERalpha-GFP, flow cytometry, primary screen (AID 1211).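 Note: 0% = DMSO vehicle wells and 100% = no E2-Alexa633 signal left.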 The conditions noted are these: fluorescent ligand competition, stronger effect = higher value. In general terms: A flow cytometer gives signals particle by particle.

Chain of Estrogen receptor (Homo sapiens) (P03372 whole entry, looked up): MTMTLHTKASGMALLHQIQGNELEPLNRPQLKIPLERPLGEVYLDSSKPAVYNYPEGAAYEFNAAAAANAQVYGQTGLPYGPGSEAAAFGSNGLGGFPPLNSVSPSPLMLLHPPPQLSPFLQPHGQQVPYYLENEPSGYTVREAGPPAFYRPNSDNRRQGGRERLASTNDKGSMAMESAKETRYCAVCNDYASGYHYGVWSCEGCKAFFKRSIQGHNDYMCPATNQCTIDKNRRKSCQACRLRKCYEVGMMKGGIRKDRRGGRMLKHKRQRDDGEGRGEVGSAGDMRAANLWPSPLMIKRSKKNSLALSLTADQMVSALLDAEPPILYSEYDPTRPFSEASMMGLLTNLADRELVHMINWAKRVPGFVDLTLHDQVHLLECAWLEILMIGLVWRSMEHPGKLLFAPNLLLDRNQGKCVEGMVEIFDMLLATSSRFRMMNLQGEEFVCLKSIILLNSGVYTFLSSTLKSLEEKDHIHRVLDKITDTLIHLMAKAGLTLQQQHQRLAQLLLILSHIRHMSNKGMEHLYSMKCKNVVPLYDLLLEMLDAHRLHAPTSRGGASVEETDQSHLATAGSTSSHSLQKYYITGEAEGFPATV

As to `CCOc1ccccc1-c1nc(-c2ccc(NC(=O)c3ccc(Br)o3)cc2)no1`, under “at 10 µM”, the inhibition of ligand binding was 52% (inactive). On the same count and under the same terms, with `O=C(O)c1ccc2c(c1)[C@@H]1C=CC[C@@H]1[C@H](c1ccccn1)N2` the figure was 81% (active); with `COc1ccc(NS(=O)(=O)c2ccc3c(c2)[C@H]2C=CC[C@H]2[C@@H](c2ccc(C(=O)O)cc2)N3)cc1`, 100% (active). In the case of `CCN(CC)c1ccc(-c2nn3c(-c4ccccc4OC)nnc3s2)cc1`, the inhibition of ligand binding (at 10 µM) was 40% (inactive) and the inhibition of ligand binding (binding inhibition, at 0.1 µM) is 25%.

For `CCOc1ccc(C2C3=C(Nc4nc(N)[nH]c(=O)c42)c2ccccc2C3=O)cc1` (centres undefined), the inhibition of ligand binding is, setting by setting: (at 10 µM) 50% (inactive); (binding inhibition, at 0.1 µM) 26%. In the case of `CCn1c(SCC(=O)c2ccc(O)c(O)c2)nnc1-c1ccccc1OC`, the inhibition of ligand binding (at 10 µM) is 54% (inactive) and the inhibition of ligand binding (binding inhibition, at 0.1 µM) was 16%.

On to `O=S(=O)(NCCc1csc(-c2cccnc2)n1)c1ccc(Cl)s1`, for which the inhibition of ligand binding was 72% (active) (at 10 µM) and 35% (binding inhibition, at 0.1 µM).

Consider `Nc1ccc2nc(-c3cc(Cl)c(N)c(Cl)c3)[nH]c2c1`, for which the inhibition of ligand binding was 18% (inactive) (at 10 µM) and 6% (binding inhibition, at 0.1 µM). Consider `Nc1ccc(-c2nc3ccc(C(=O)O)cc3s2)cc1`, for which the inhibition of ligand binding reads like this: (at 10 µM) 0% (inactive); (binding inhibition, at 0.1 µM) 42%.

For `COc1ccc(C2=NN(C(=O)c3cccnc3)C(c3ccccc3)C2)cc1` (centres undefined), the inhibition of ligand binding was 37% (inactive) (at 10 µM) and 30% (binding inhibition, at 0.1 µM).

In the case of `Cc1ccc(-c2n[nH]c(=S)n2/N=C/C=C\c2ccccc2[N+](=O)[O-])cc1`, the inhibition of ligand binding by setting is: (at 10 µM) 40% (inactive); (binding inhibition, at 0.1 µM) 57%. For the compound `NNc1nc2sc3c(c2c(=O)[nH]1)CCc1ccccc1-3`, the inhibition of ligand binding runs as follows: (at 10 µM) 55% (inactive); (binding inhibition, at 0.1 µM) 28%. Take `O=C(Nc1cnn(C23CC4CC(CC(C4)C2)C3)c1)c1cnn2c(C(F)(F)F)cc(-c3ccco3)nc12`: the inhibition of ligand binding is, setting by setting: (at 10 µM) 48% (inactive); (binding inhibition, at 0.1 µM) 25%.

`Cc1nnc(N/N=C/c2ccc(O)c([N+](=O)[O-])c2)[nH]c1=O`: the inhibition of ligand binding is, setting by setting: (at 10 µM) 32% (inactive); (binding inhibition, at 0.1 µM) 20%. On the same counts, the results for `O=c1oc2ccccc2cc1-c1ccc(O)cc1O` are 33% (inactive) and 18%. For `COc1ccc(NC(=O)CN(c2ccccc2)S(=O)(=O)N(C)C)cc1OC`, the inhibition of ligand binding is 16% (inactive) (at 10 µM) and 16% (binding inhibition, at 0.1 µM). For the compound `CCOC(=O)C1=c2/c(=C/c3ccccc3OC)c(N)c(C#N)n2C(=O)C(c2ccccc2OC)S1` (centres undefined), the inhibition of ligand binding runs as follows: (at 10 µM) 34% (inactive); (binding inhibition, at 0.1 µM) 21%. On the same counts, the results for `Clc1ccc(Sc2cc(N3CCOCC3)nc(-c3ccccc3)n2)cc1` are 41% (inactive) and 25%. On the same counts, the results for `CCOC(=O)CN1C(c2ccc(O)cc2)Nc2ccc(Br)cc2C1c1ccccc1` (centres undefined) are 24% (inactive) and 11%. On the same counts, the results for `Cc1ccc(C)c(/C(O)=C2/C(=O)C(=O)N(CCN3CCOCC3)C2c2ccco2)c1` (centres undefined) are 0% (inactive) and 52%. Consider `COc1ccc2c(c1)c(=O)oc1cc(OCC(=O)N3CCC(C)CC3)ccc12`, for which the inhibition of ligand binding runs as follows: (at 10 µM) 0% (inactive); (binding inhibition, at 0.1 µM) 26%. In the case of `Cc1ccc(NC(=O)CSc2nc3ccccc3c3nc4ccccc4n23)cc1`, the inhibition of ligand binding was 60% (inactive) (at 10 µM) and 27% (binding inhibition, at 0.1 µM). On the same counts, the results for `Cc1cccc(N2CCN(C(=O)c3cc4c(=O)n(C)c5ccccc5c4n3C)CC2)c1C` are 55% (inactive) and 11%. On the same counts, the results for `CCn1c(SCC(=O)Nc2ccc3c(c2)oc2ccccc23)nnc1-c1ccc(N)cc1` are 44% (inactive) and 10%. On the same counts, the results for `C/C(N)=C(/C#N)C(=O)CSc1nnc(Cc2ccccc2F)n1N` are 0% (inactive) and 3%. Take `COc1ccc2nc3oc(C(=O)N4CCN(c5cccc(C(F)(F)F)c5)CC4)cc3cc2c1`: the inhibition of ligand binding by setting is: (at 10 µM) 45% (inactive); (binding inhibition, at 0.1 µM) 19%. For `Oc1ccc(-c2nnc(-c3ccccc3)c(-c3ccccc3)n2)cc1`, the inhibition of ligand binding runs as follows: (at 10 µM) 47% (inactive); (binding inhibition, at 0.1 µM) 51%. On the same counts, the results for `CCOc1ccc2nc(NC(=O)CCC(=O)c3cccs3)sc2c1` are 13% (inactive) and 17%. On the same counts, the results for `Cc1ccc(-n2nnnc2SCC(=O)Nc2ccc3c(c2)COC3=O)cc1C` are 27% (inactive) and 9%. On the same counts, the results for `CCC(=O)Nc1ccc(C(=O)Cn2nc(C(=O)O)c3ccccc3c2=O)cc1` are 50% (inactive) and 30%. Turning to `COc1ccc(C2Nc3ccccc3C(=O)N2c2ccc(Cl)cc2)cc1Cn1cc([N+](=O)[O-])cn1` (centres undefined), the inhibition of ligand binding is, setting by setting: (at 10 µM) 29% (inactive); (binding inhibition, at 0.1 µM) 49%. Take `COC(=O)c1ccc2c(=O)n(CC3CCCO3)c(SCC(=O)Nc3ccccc3Cl)nc2c1` (centres undefined): the inhibition of ligand binding runs as follows: (at 10 µM) 45% (inactive); (binding inhibition, at 0.1 µM) 37%. On the same counts, the results for `CN=c1scc(C)n1/N=C/c1ccc(O)cc1O` are 0% (inactive) and 3%.

As to `Cc1ccc(S(=O)(=O)N2CCCCC2)cc1C(=O)Nc1ncn[nH]1`, the inhibition of ligand binding (at 10 µM) is 21% (inactive) and the inhibition of ligand binding (binding inhibition, at 0.1 µM) amounted to 7%. As to `Cc1noc(C)c1COC(=O)c1cc2c3ccccc3n(C)c2s1`, the inhibition of ligand binding by setting is: (at 10 µM) 41% (inactive); (binding inhibition, at 0.1 µM) 33%. Take `CC(C)CN(C(=O)COC(=O)c1cc2c(s1)CCC2)C1CCS(=O)(=O)C1` (centres undefined): the inhibition of ligand binding by setting is: (at 10 µM) 47% (inactive); (binding inhibition, at 0.1 µM) 21%.
